From PubChem
KCNQ2 pot = enhances the rat KCNQ2 potassium channel. O88943. CHO-K1 KCNQ2, FluxOR thallium flux fluorescence; stronger effect = higher value. B-score at 10 µM. 0.54% of 310,000 active. AID 2239;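 active means fluorescence ratio B-score at least 3 SD of library B-scores, with initial fluorescence B-score within 3 of them, cut at about 5.3 in these data; same plate scores as AID 2156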;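 further: B-score of peak minus minimum over baseline fluorescence ratio after K+ and Tl+ stimulus; positive B-score means potentiation of KCNQ2 with more thallium influx and brighter signal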
Target sequence (O88943 whole entry, looked up): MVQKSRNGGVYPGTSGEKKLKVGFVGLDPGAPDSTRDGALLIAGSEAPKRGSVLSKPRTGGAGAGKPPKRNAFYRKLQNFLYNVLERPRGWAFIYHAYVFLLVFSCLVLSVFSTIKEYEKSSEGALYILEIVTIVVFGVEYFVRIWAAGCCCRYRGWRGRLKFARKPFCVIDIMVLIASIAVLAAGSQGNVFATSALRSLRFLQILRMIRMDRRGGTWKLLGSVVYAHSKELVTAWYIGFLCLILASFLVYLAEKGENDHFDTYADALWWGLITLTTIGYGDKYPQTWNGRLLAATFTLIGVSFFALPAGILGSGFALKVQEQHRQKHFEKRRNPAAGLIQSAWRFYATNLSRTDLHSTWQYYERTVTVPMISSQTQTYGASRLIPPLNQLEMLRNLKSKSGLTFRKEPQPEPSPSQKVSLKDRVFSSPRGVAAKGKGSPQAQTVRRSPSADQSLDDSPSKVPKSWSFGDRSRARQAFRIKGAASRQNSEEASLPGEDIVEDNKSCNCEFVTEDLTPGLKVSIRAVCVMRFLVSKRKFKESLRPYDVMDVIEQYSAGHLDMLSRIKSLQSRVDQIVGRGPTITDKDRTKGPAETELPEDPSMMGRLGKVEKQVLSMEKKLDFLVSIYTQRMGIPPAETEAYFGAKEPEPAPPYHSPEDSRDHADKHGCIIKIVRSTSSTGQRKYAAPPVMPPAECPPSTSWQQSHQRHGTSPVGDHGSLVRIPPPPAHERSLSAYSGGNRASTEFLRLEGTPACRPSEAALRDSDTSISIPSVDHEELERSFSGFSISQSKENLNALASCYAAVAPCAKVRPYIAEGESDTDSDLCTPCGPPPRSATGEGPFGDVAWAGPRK
KCNQ2 inh = inhibitors of rat KCNQ2 potassium channel; O88943; B-score at 10 µM; CHO-K1 KCNQ2, FluxOR thallium flux, 20 min; stronger effect = lower value; 1.1% of 310,000 active;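 active means fluorescence ratio B-score at most minus 3 library SDs, with starting brightness B-score within 2 library SDs, cut at about -5.5 in these data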
KCNQ2 inh conf = rat KCNQ2 channel inhibition, confirmatory screen; shares compounds with KCNQ2 inh; KCNQ2-expressing cells, thallium flux; stronger effect = lower value; activity change, negative = inhibition, % at 10 µM; 57% of 1,000 active; AID 493025;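 further: 0% = vehicle wells and values are ratio percent relative to vehicle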
KCNQ1 spec = selectivity of KCNQ2 inhibitors against human KCNQ1; activity change, negative = inhibition, % at 10 µM; KCNQ1-expressing cells, FluxOR thallium flux fluorescence; stronger effect = lower value; shares compounds with KCNQ2 inh; 15% of 1,000 active;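 active means activity change at least 3 SD of negative controls below their mean in both duplicate wells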;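 further: CHO cells stably transfected with KCNQ1 and depolarized by potassium stimulus; peak minus minimum fluorescence over baseline after thallium addition; 0% = vehicle negative control and -100% = blank without thallium stimulus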
CHO parental ctr = counter-screen for KCNQ2 inhibitors: effect in parental CHO cells. thallium flux counter-screen; stronger effect = lower value. activity change, % at 10 µM. 14% of 1,000 active. shares compounds with KCNQ2 inh;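 further: 0% = vehicle negative controls with stimulus buffer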
KCNQ2 patch conf = blocks rat KCNQ2 current in automated patch clamp; calls only at 10 µM; shares compounds with KCNQ2 inh; 49% of 550 active; KCNQ2-expressing cells
Kir21 confirm = confirmation of mouse Kir2.1 potassium channel inhibitors; shares compounds with KCNQ2 pot; AID 2032; Tl flux remaining, % of negative control (stronger effect = lower value), % at 10 µM; Kir2.1-expressing cells, FluxOR thallium flux fluorescence; stronger effect = lower value; 41% of 2,300 active;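 active means Primary-screen hit whose thallium flux fell at least 3 control SD below untreated wells in both duplicates, with normal baseline fluorescence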;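 further: 0% = blank wells without stimulus and 100% = stimulated no-compound controls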
HEK293 Tl flux = counter-screen for Kir2.1 inhibitors: effect in parental HEK293 cells; 19% of 2,300 active; FluxOR signal as % of negative control (100 = no effect), % at 10 µM; FluxOR thallium flux fluorescence; 0% = unstimulated blank wells; shares compounds with KCNQ2 pot;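 active means dye signal at least 3 control SD above or below untreated wells in both duplicates, raw fluorescence within 3, either direction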;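 further: percent is based on the flux ratio of peak minus minimum fluorescence over baseline F0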
The depositor's hits bear a star; i = inactive; . = no result given; + = active, no number. Rows were chosen to be rich in hits. Some 1.6% of all compounds tested hit in one or more screens of this group. Unless noted, how the calls were made is not given here.

SMILES	KCNQ2 pot	KCNQ2 inh	Kir21 confirm	HEK293 Tl flux	others
CC1CCC(C(C)C)C(OC(=O)Cn2c(COc3ccccc3)[n+](C)c3ccccc32)C1 (stereo not drawn)	-9.99	-9.99*	18.0%*	i	KCNQ2 inh conf=-55.0%*;KCNQ1 spec=-52.5%*;CHO parental ctr=-50.5%*;KCNQ2 patch conf=i
C=CCn1c(O)c(C(CC)=NCCC2=CCCCC2)c(=O)[nH]c1=O	0.69	i	.	.
OCC12CO[C@@H]3c4ccccc4[C@H](OC1)N32 (stereo partly drawn)	0.58	i	.	.
COc1ccc(NC(c2ccccc2)P(=O)(Oc2ccccc2)Oc2ccccc2)cc1 (stereo not drawn)	-6.98	-6.98*	.	.	KCNQ2 inh conf=-31.0%*;KCNQ1 spec=i;CHO parental ctr=i;KCNQ2 patch conf=+
COc1ccc(NC(c2ccccc2F)P(=O)(Oc2ccccc2)Oc2ccccc2)cc1 (stereo not drawn)	.	i	.	.
CCOP(=O)(OCC)C(NC(=O)c1cccc(C)c1)C(Cl)(Cl)Cl (stereo not drawn)	0.7	i	.	.
CCC1(C(=O)c2ccc(C)cc2)C2c3ccccc3OC(=O)C21C(=O)O (stereo not drawn)	0.08	i	.	.
c1ccc2c(CN3CCCCC3)c[nH]c2c1	.	i	.	.
Cc1ccc(S(=O)(=O)N(C)C/N=C(\N)N[N+](=O)[O-])cc1	0.1	i	.	.
CC(=O)Nc1ccccc1C(=O)OCc1cccc(F)c1	.	i	.	.
COc1ccc(Cc2nccc3cc(OC)c(OC)cc23)cc1OC	.	i	43.0%*	i
c1ccc(CCNCc2cccs2)cc1	0.39	i	.	.
O=C(Nc1ccc(Cl)cc1)O/N=C(\c1ccccc1)c1ccccn1	-7.65	-7.65*	.	.	KCNQ2 inh conf=i;KCNQ1 spec=i;CHO parental ctr=i
O=C(CN1CCCC1)Nc1ccc(Cl)cc1C(=O)c1ccccc1	1.12	i	.	.
O=C(O)CCC(=O)NCCC1=c2ccccc2=N/C1=C\c1c(O)n(Cc2ccc(F)cc2)c(=S)[nH]c1=O	.	i	.	.
COc1cccc(C(=O)C2CN(C)CC2c2ccc(Cl)cc2)c1 (stereo not drawn)	.	i	37.5%*	i
Brc1ccc(-[n+]2c(-c3ccccc3)cc(-c3ccccc3)cc2-c2ccccc2)cc1	-8.41	-8.41*	34.0%*	i
O=C(Nc1ccc(F)cc1)c1c(O)c2c(n(Cc3ccccc3)c1=O)CCCC2	.	i	.	.
CCc1c(C)nc(N)nc1N1N=C1SCC#N	2.52	i	.	.
O=P(O)(O)C12CC3CC(CC(C3)C1)C2	.	i	.	.
[O-]c1ccccc1-[n+]1c(-c2ccccc2)cc(-c2ccccc2)cc1-c1ccccc1	.	i	25.0%*	i
CC(=O)c1cc(C#N)c(N2CCN(C)CC2)nc1C	1.41	i	.	.
O=P(Nc1ccccc1)(Oc1ccccc1)Oc1ccccc1	0.72	i	.	.
COc1ccc(OC)c(NP(=O)(Oc2ccccc2)Oc2ccccc2)c1	0.02	i	.	.
Cc1ccccc1-[n+]1c(-c2ccccc2)cc(-c2ccccc2)cc1-c1ccccc1	-8.31	-8.31*	16.0%*	57.0%*
SMILES	KCNQ2 pot	KCNQ2 inh	Kir21 confirm	HEK293 Tl flux	others
COc1ccc(-[n+]2c(-c3ccccc3)cc(-c3ccc(C)cc3)cc2-c2ccccc2)cc1	-10.1	-10.1*	14.0%*	i	KCNQ2 inh conf=-26.0%*;KCNQ1 spec=i;CHO parental ctr=i;KCNQ2 patch conf=+
Oc1ccccc1-[n+]1c(-c2ccccc2)cc(-c2ccccc2)cc1-c1ccccc1	-7.58	-7.58*	44.5%*	i	KCNQ2 inh conf=-16.5%*;KCNQ1 spec=i;CHO parental ctr=i;KCNQ2 patch conf=i
O=P(Nc1ccccc1)(Nc1ccccc1)Oc1cccc(Cl)c1	-7.71	-7.71*	.	.	KCNQ2 inh conf=i;KCNQ1 spec=i;CHO parental ctr=i
CCN1CCN(c2cc(N3CCCC3)c([N+](=O)[O-])cc2F)CC1	0.12	i	.	.
CC(N)Cc1cn(Cc2ccccc2)c2ccccc12 (stereo not drawn)	0.61	i	.	.
Oc1ccc(C2NCc3ccccc3-n3cccc32)cc1Cl (stereo not drawn)	0.53	i	59.0%*	i
CN1C(=O)C(=Cc2coc3ccccc3c2=O)C(=O)N(C)C1=O	.	i	.	.
O=C(Nc1ccccc1)N1CC2CC(C1)c1cccc(=O)n1C2 (stereo not drawn)	0.05	i	.	.
CN1CC(C(=O)c2ccc([N+](=O)[O-])cc2)C(c2ccc(Cl)cc2)C1 (stereo not drawn)	.	i	.	.
O=C(Cc1ccccc1)N1CCN(Cc2cccnc2)CC1	.	i	.	.
COC(=O)C1=C(c2cc3ccccc3o2)C[C@@H]2CC[C@H]1N2C(=O)N1CCOCC1	1.1	i	.	.
CN1CC(C(=O)c2cccc(C(F)(F)F)c2)C(c2ccc(Cl)cc2)C1 (stereo not drawn)	.	i	41.5%*	59.0%*
COc1ccc(CCNCc2ccc(C)s2)cc1OC	1.37	i	.	.
CC(=O)N1CCC(N2CCCC(C(=O)c3cccc(Cl)c3)C2)CC1 (stereo not drawn)	1.25	i	.	.
Cc1c2cnn(CC(=O)N3CCC4(CC3)OCCO4)c(=O)c2c(C)n1Cc1ccccc1	.	i	.	.
COCCCn1c(-c2ccc(OC)cc2)cc(C(=O)NC2CCCCCCC2)c1C	.	i	.	.
COc1ccc(CCNCc2c(OC)ccc3ccccc23)cc1	.	i	28.5%*	i
CCCOC(=O)c1ccc(-[n+]2c(-c3ccccc3)cc(-c3ccccc3)cc2-c2ccccc2)cc1	-6.93	-6.93*	36.5%*	i
Cc1cc(C)n(CCOC(=O)C2C(C=C(Cl)Cl)C2(C)C)n1 (stereo not drawn)	.	i	43.0%*	i
COc1ccc(-c2cc(-c3ccccc3)[n+](C)c(-c3ccccc3)c2)cc1	.	i	.	.
Cc1ccc(N2C(=O)NC(=O)/C(=C\C=C\c3ccco3)C2=O)cc1C	.	i	.	.
CC[n+]1c(SC)ccc2cc(OC)ccc21	0.43	i	.	.
Cc1nn(CC(=O)N2CCC3(CC2)OCCO3)c(=O)c2cc3ccccc3n12	2.18	i	.	.
CN1CC(C(=O)c2ccccc2)C(c2ccccc2)C1 (stereo not drawn)	1.25	i	.	.
CCCCCCCSc1cc(OC)c(CCN(C)C)cc1OC	-7.74	-7.74*	19.0%*	i	KCNQ2 inh conf=-34.0%*;KCNQ1 spec=-37.5%*;CHO parental ctr=-27.5%*;KCNQ2 patch conf=i
